According to PubChem BioAssay (EPA / NIEHS):
Values joined by “and” are separate entries in the source; they are usually repeats but may differ in a detail not shown here. Equal values may be shown once. Records with an inconclusive call do not appear. Some compounds were tested as several samples or in several runs, with calls that do not always agree. Active and inactive are the calls of the source. The calls were made as follows, unless noted: active = hit-call score of the fitted dose curve at least 0.9, where 1 is the maximum; inactive = score below 0.9.

Columns and labels:
[1] = biological target: Nuclear respiratory factor 1 (Homo sapiens) (UniProt Q16656); experiment: ATG_NRF1_CIS: Attagene CIS-FACTORIAL HepG2 Assay for human Nuclear Respiratory Factor 1 (NRF1) Orphan Gene (AID 2282987); details: HepG2 NRF1 cis-element reporter, Attagene multiplex; actives raise or lower the signal
Procedure, shortened: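 Endogenous NRF1-driven reporter transcription measured in transiently transfected human HepG2 liver cells. Readout: reporter mRNA by RT-PCR and capillary electrophoresis with fluorescence detection, 24 h post-dosing. Gain or loss of signal fitted relative to DMSO baseline.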

[2] = ATG_NFI_CIS: Attagene CIS-FACTORIAL HepG2 Assay for human Nuclear Factor I (NFI) (AID 2282989); details: HepG2 cis-regulatory reporter, NFI response element transcription; actives raise or lower the signal
Procedure, shortened: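 Multiplexed cis-reporter system in human HepG2 cells reports native TF activity as reporter mRNA induction 24 h post-dose. Fragments labelled with 6-FAM, HpaI-digested and resolved by capillary electrophoresis; activity fitted both directions versus DMSO.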

[3] = biological target: Myc proto-oncogene protein (Homo sapiens) (UniProt P01106); experiment: ATG_Myc_CIS: Attagene CIS-FACTORIAL HepG2 Assay for human Myelocytomatosis (Myc) Proto-Oncogene Transcription Factor (AID 2282990); details: HepG2, Attagene cis-reporter transcription factor activity; actives raise or lower the signal
Procedure, shortened: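 Transiently transfected HepG2 cells bearing cis-promoter reporter units for endogenous transcription factors; 24 h exposure. Reporter mRNA measured by RT-PCR, 6-FAM primer extension, HpaI cut and capillary electrophoresis; bidirectional fit relative to DMSO.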

[4] = ATG_NF_kB_CIS: Attagene CIS-FACTORIAL HepG2 Assay for human Nuclear Factor Kappa B (NF-kB) (AID 2282991); details: HepG2 Attagene cis-factorial NF-kB reporter mRNA; actives raise or lower the signal
Procedure, shortened: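 Read-out: reporter transcript levels quantified by RT-PCR plus capillary electrophoresis of 6-FAM-labelled, HpaI-cut fragments. Transfected HepG2 cells, 24 h compound exposure, endogenous NF-kB-driven cis element; gain or loss scored versus DMSO.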

[5] = ATG_NRF2_ARE_CIS: Attagene CIS-FACTORIAL HepG2 Assay for human Nuclear Factor Erythroid 2 Related Factor 2 (NFR2) response to Antioxidant Response Elements (ARE) (AID 2282992); details: HepG2 Attagene ARE/NRF2 reporter, transcription factor activity; actives raise or lower the signal
Procedure, shortened: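 Endogenous transcription factor activity in human liver HepG2 cells is tracked via a cis-element-driven reporter within a multiplexed set. mRNA induction is read by RT-PCR and capillary electrophoresis after 24 h, with DMSO as baseline.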

[6] = ATG_Oct_MLP_CIS: Attagene CIS-FACTORIAL HepG2 Assay for human Octamer-Binding Transcription Factor (Oct) (AID 2282993); details: HepG2 Attagene cis-factorial Oct reporter, mRNA; actives raise or lower the signal
Procedure, shortened: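 After 24 h compound exposure, transfected HepG2 cells were lysed for total RNA; reporter-specific cDNA was PCR-amplified, fluorescently labelled and sized by capillary electrophoresis. Bidirectional curve fitting used DMSO as baseline.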

[7] = BSK_3C_TissueFactor: BioMAP Diversity Plus: 3C Assay for Tissue Factor Biomarker Activity (AID 2282997); details: BioMAP 3C HUVEC, tissue factor biomarker readout; actives raise or lower the signal
Procedure, shortened: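 Tissue factor on primary human umbilical vein endothelium was read by ELISA 24 h after dosing, gain or loss relative to DMSO. Cytotoxicity ran alongside via SRB (0.1%, TCA-fixed, 560 nm).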

[8] = BSK_3C_uPAR: BioMAP Diversity Plus: 3C Assay for Urokinase-type plasminogen activator receptor (uPAR) Biomarker Activity (AID 2282998); details: BioMAP 3C HUVEC, uPAR biomarker ELISA; actives raise or lower the signal
Procedure, shortened: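 Values derive from bidirectional curve fitting relative to DMSO, which served as baseline of activity. uPAR was measured by ELISA in human umbilical vein endothelial primary cultures 24 h after compound addition.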

[9] = BSK_3C_VCAM1: BioMAP Diversity Plus: 3C Assay for Vascular cell adhesion molecule 1 (VCAM1) Biomarker Activity (AID 2282999); details: BioMAP 3C HUVEC, VCAM1 ELISA, cytokine-stimulated; actives raise or lower the signal
Procedure, shortened: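 HUVEC primary cells, 24 h compound exposure; VCAM-1 by ELISA; gain/loss of signal fitted bidirectionally vs DMSO baseline.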

[10] = BSK_4H_Eotaxin3: BioMAP Diversity Plus: 4H Assay for Eotaxin 3 Biomarker Activity (AID 2283000); details: primary human endothelial cells (HUVEC); actives raise or lower the signal;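 as to outcome: CCL26 protein level quantified by ELISA in parallel with SRB cytotoxicity check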
Procedure, shortened: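 Human umbilical vein endothelial cells (BSK_4H system) dosed with test chemical; Eotaxin-3 (CCL26) measured by ELISA 24 h after dosing. Bidirectional curve fitting relative to DMSO negative control as baseline.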

[11] = biological target: human Peroxisome Proliferator-activated Receptor alpha (PPARa), PPARA (gene 5465) (UniProt Q07869); experiment: ATG_PPARa_TRANS: Attagene TRANS-FACTORIAL HepG2 Assay for human Peroxisome Proliferator-activated Receptor alpha (PPARa) (AID 2283001; active = hit-call score of the fitted dose curve at least 0.9, where 1 is the maximum;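 as to AC50: potency for gain of reporter signal over DMSO so agonist or activator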)
Procedure, shortened: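 Transient HepG2 transfection, GAL4-UAS reporters, NR-Gal4 chimeras; 24 h compound exposure. Readout: reporter transcripts by RT-PCR, 6-FAM primer extension, HpaI digest, capillary electrophoresis. Positive direction vs DMSO baseline.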

[12] = read-out: Intercellular Adhesion Molecule 1 (ICAM1), ICAM1 (gene 3383); experiment: BSK_3C_ICAM1: BioMAP Diversity Plus: 3C Assay for Intercellular Adhesion Molecule 1 (ICAM1) Biomarker Activity (AID 2283003); details: primary human endothelial cells (HUVEC); actives raise or lower the signal
Procedure, shortened: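 ELISA read-out of ICAM-1; HUVEC (primary human), 3C system, 24 h post-dosing; bidirectional fit vs DMSO baseline.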

[13] = biological target: human Retinoic Acid Receptor beta (RARb), RARB (gene 5915) (UniProt P10826); experiment: ATG_RARb_TRANS: Attagene TRANS-FACTORIAL HepG2 Assay for human Retinoic Acid Receptor beta (AID 2283004; active = hit-call score of the fitted dose curve at least 0.9, where 1 is the maximum)
Procedure, shortened: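 Induction of reporter mRNA from a chimeric RARb-Gal4 construct was measured by RT-PCR, FAM labelling, HpaI digestion and capillary electrophoresis. Measurements followed 24 h compound treatment of transiently transfected human HepG2 liver cells, with DMSO as baseline.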

[14] = BSK_3C_Proliferation: Cell Proliferation Assessment in the BioMAP Diversity Plus: 3C Assay (AID 2283006); details: primary human endothelial cells (HUVEC);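 as to AC50: potency may reflect either rise or fall in cell number versus DMSO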
Procedure, shortened: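 HUVEC, sub-confluent; 48 h chemical exposure; 10% TCA fix, 0.1% SRB stain, A560 total protein. Gain or loss of signal fitted both directions vs DMSO control.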

[15] = biological target: Peroxisome proliferator-activated receptor gamma (Homo sapiens) (UniProt P37231); experiment: ATG_PPARg_TRANS: Attagene TRANS-FACTORIAL HepG2 Assay for human Peroxisome Proliferator-activated Receptor-gamma (PPARg) (AID 2283007; active = hit-call score of the fitted dose curve at least 0.9, where 1 is the maximum)
Procedure, shortened: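 Read-out: reporter mRNA induction, detected by fluorescence after RT-PCR and capillary electrophoresis. Transiently transfected human HepG2 liver cells carrying a chimeric NR-Gal4 construct were dosed for 24 h; activity was fitted upward relative to DMSO.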

[16] = biological target: Nuclear receptor subfamily 1 group I member 2 (Homo sapiens) (UniProt O75469); experiment: ATG_PXR_TRANS: Attagene TRANS-FACTORIAL HepG2 Assay for human Pregnane X Receptor (PXR) (AID 2283008; active = hit-call score of the fitted dose curve at least 0.9, where 1 is the maximum)
Procedure, shortened: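 HepG2 transfected (FuGene 6) with GAL4-UAS reporter units + PXR-Gal4 chimera; dosed 24 h. Total RNA → oligo(dT) RT → PCR → 6-FAM primer extension → HpaI cut → CE. Gain-of-signal vs DMSO.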

[17] = biological target: human Peroxisome Proliferator-activated Receptor delta (PPARd), PPARD (gene 5467) (UniProt Q03181); experiment: ATG_PPARd_TRANS: Attagene TRANS-FACTORIAL HepG2 Assay for human Peroxisome Proliferator-activated Receptor delta (PPARd) (AID 2283002; active = hit-call score of the fitted dose curve at least 0.9, where 1 is the maximum)
Procedure, shortened: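 HepG2 cells transiently transfected with GAL4-UAS multiplexed reporter units driven by exogenous chimeric NR-GAL4 proteins; 24 h compound exposure. Reporter mRNA measured by RT-PCR, 6-FAM primer extension, HpaI digestion and capillary electrophoresis; gain of signal fitted relative to DMSO.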

[18] = biological target: Cellular tumor antigen p53 (Homo sapiens) (UniProt P04637); experiment: ATG_p53_CIS: Attagene CIS-FACTORIAL HepG2 Assay for human p53 Transcription Factor (AID 2282994); details: HepG2 p53 cis-element reporter, Attagene mRNA; actives raise or lower the signal
Procedure, shortened: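 Steps: transfect HepG2 with multiplexed cis reporter constructs; dose chemicals 24 h; extract RNA, reverse-transcribe, PCR-amplify reporter sequences; FAM-label, HpaI-digest, resolve fragments by CE. Activity fitted both directions relative to DMSO.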

[19] = biological target: Retinoic acid receptor alpha (Homo sapiens) (UniProt P10276); experiment: ATG_RARa_TRANS: Attagene TRANS-FACTORIAL HepG2 Assay for human Retinoic Acid Receptor alpha (RARa) (AID 2283005; active = hit-call score of the fitted dose curve at least 0.9, where 1 is the maximum)
Procedure, shortened: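 HepG2 transiently transfected with multiplex GAL4-UAS reporter units including a human RARa–GAL4 chimera; 24 h compound exposure. Reporter mRNA quantified by RT-PCR, 6-FAM labeling and capillary electrophoresis; gain of signal versus DMSO.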

[20] = biological target: human Retinoic Acid Receptor gamma (RARg), RARG (gene 5916) (UniProt P13631); experiment: ATG_RARg_TRANS: Attagene TRANS-FACTORIAL HepG2 Assay for human Retinoic Acid Receptor gamma (RARg) (AID 2283009; active = hit-call score of the fitted dose curve at least 0.9, where 1 is the maximum)
Procedure, shortened: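 Readout: reporter transcript levels via RT-PCR, 6-FAM primer-extension labelling, HpaI digestion and capillary electrophoresis. Cells: HepG2 carrying transfected RARg-GAL4 chimera plus UAS reporter set. Dosing 24 h; DMSO negative control.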

Nuclear receptor subfamily 1 group I member 2 (Homo sapiens), sequence (O75469 whole entry, looked up, the tested form may be a part): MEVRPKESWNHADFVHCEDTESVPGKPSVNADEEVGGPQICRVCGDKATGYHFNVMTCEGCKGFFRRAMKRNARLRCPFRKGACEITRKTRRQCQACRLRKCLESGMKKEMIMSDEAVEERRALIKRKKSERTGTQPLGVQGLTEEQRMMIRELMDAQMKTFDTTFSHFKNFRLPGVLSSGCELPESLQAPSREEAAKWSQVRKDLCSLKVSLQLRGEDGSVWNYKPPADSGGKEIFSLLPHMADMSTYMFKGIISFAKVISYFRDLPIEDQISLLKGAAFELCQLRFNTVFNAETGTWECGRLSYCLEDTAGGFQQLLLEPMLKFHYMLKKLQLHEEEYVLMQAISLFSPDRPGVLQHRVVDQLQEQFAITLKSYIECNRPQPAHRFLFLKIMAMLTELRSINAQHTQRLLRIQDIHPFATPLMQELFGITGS
human Peroxisome Proliferator-activated Receptor alpha (PPARa), PPARA (gene 5465), sequence (Q07869 whole entry, looked up, the tested form may be a part): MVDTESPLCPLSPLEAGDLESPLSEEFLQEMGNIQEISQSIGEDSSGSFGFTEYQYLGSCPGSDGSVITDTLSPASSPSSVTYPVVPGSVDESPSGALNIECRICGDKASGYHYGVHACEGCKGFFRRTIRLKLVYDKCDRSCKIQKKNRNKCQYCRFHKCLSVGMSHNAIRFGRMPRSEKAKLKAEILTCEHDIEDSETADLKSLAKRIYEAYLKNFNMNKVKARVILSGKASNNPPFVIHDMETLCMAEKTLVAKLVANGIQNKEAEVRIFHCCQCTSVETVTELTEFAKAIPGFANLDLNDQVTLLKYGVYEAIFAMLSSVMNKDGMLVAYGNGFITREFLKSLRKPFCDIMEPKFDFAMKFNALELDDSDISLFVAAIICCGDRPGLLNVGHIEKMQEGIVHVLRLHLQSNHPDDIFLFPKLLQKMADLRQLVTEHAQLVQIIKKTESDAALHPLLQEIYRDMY
Peroxisome proliferator-activated receptor gamma (Homo sapiens), sequence (P37231 whole entry, looked up, the tested form may be a part): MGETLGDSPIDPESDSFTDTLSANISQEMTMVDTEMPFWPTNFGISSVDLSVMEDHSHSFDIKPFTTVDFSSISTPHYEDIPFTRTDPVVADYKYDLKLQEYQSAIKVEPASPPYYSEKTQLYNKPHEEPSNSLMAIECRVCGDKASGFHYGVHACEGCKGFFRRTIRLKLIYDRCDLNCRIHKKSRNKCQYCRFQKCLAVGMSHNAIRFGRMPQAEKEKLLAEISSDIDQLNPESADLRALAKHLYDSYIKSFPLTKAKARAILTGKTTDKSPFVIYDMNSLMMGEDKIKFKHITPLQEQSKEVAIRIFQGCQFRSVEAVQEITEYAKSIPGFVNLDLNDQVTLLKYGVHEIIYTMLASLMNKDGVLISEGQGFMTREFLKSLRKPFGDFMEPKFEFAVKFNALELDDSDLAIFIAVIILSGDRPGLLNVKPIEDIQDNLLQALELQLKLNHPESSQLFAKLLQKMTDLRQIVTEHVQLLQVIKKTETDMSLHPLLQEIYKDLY
Cellular tumor antigen p53 (Homo sapiens), sequence (P04637 whole entry, looked up, the tested form may be a part): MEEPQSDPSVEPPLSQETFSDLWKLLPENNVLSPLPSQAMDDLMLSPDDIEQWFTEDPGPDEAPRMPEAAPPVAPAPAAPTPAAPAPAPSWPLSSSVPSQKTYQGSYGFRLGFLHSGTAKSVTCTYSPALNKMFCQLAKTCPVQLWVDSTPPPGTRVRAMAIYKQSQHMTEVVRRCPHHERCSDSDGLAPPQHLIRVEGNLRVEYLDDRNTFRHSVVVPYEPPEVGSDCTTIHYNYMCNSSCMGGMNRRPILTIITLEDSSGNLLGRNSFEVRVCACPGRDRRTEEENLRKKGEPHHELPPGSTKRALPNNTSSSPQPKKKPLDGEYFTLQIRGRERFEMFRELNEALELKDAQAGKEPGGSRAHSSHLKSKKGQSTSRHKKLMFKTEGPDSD
human Peroxisome Proliferator-activated Receptor delta (PPARd), PPARD (gene 5467), sequence (Q03181 whole entry, looked up, the tested form may be a part): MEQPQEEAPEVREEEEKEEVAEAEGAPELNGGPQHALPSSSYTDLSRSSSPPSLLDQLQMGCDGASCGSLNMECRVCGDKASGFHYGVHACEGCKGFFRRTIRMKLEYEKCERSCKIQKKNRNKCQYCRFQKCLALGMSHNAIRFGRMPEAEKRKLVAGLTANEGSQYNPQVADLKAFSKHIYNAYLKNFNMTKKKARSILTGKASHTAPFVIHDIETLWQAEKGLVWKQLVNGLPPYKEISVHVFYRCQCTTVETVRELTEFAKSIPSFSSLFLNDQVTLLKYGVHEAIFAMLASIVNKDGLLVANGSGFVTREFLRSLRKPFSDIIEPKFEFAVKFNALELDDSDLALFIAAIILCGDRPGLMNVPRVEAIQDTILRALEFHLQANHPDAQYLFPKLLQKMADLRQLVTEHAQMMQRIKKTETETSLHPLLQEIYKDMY
human Retinoic Acid Receptor beta (RARb), RARB (gene 5915), sequence (P10826 whole entry, looked up, the tested form may be a part): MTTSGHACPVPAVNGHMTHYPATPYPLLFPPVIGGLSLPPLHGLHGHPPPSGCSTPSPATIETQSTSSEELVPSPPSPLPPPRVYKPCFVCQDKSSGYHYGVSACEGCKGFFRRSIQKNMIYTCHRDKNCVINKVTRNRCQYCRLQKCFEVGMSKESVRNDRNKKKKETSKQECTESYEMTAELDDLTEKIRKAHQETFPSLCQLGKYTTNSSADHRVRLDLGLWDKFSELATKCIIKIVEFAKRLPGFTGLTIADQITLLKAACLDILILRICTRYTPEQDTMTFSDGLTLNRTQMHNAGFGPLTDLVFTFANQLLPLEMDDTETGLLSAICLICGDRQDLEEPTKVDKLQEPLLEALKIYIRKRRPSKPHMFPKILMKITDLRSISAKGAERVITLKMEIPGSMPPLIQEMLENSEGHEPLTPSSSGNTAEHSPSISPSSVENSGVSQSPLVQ
Myc proto-oncogene protein (Homo sapiens), sequence (P01106 whole entry, looked up): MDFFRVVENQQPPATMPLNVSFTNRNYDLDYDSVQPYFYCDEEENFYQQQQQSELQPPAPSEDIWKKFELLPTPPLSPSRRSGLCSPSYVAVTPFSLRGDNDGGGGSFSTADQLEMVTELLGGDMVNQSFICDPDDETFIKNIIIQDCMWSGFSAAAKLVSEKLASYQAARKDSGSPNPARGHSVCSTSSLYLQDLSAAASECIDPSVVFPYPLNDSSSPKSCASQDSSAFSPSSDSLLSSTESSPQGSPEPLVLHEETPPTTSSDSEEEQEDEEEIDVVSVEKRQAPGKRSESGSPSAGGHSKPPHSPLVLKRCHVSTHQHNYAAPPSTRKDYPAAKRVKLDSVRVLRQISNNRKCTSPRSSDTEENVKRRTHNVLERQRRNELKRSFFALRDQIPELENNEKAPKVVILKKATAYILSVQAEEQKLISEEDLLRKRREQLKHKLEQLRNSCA
Nuclear respiratory factor 1 (Homo sapiens), sequence (Q16656 whole entry, looked up): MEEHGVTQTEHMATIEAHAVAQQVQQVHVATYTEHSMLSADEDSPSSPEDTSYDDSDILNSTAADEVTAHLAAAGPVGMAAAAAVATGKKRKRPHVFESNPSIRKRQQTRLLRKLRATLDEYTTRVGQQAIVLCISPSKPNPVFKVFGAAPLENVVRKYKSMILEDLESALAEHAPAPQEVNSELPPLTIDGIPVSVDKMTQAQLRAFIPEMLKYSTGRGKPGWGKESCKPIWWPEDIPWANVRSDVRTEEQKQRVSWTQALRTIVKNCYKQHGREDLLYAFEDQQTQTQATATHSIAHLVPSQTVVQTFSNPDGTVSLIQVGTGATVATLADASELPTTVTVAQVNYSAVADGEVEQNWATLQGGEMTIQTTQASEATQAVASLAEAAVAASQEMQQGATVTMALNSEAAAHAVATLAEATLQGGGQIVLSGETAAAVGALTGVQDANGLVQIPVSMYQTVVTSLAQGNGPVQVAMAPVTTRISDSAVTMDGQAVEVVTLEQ
Retinoic acid receptor alpha (Homo sapiens), sequence (P10276 whole entry, looked up, the tested form may be a part): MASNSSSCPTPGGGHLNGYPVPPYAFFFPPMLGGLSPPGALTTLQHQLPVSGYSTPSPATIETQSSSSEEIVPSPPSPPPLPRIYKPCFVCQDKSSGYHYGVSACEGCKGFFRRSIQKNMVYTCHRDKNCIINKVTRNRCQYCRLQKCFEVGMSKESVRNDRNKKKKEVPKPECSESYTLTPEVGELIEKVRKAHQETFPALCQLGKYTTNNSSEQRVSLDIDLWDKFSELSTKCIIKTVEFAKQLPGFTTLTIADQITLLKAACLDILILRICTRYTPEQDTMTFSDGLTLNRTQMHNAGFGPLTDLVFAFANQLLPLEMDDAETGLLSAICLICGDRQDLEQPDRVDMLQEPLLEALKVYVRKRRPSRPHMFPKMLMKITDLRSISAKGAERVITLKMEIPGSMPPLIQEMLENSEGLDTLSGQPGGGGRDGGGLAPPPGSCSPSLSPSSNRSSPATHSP
human Retinoic Acid Receptor gamma (RARg), RARG (gene 5916), sequence (P13631 whole entry, looked up, the tested form may be a part): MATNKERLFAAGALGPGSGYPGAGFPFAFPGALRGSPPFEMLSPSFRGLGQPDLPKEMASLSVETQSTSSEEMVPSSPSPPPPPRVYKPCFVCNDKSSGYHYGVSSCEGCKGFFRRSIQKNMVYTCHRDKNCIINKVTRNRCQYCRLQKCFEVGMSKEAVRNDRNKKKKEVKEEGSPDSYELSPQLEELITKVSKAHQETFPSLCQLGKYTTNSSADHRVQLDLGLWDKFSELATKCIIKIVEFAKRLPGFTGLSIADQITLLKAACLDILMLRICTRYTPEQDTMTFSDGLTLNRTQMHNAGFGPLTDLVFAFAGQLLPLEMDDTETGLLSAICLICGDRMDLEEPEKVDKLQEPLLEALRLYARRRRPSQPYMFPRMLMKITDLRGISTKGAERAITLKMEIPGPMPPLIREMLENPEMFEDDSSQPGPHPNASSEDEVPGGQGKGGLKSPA

## NC(=O)C(F)(F)C(F)(F)C(F)(F)C(F)(F)F
[1]
  outcome: inactive
[2]
  outcome: inactive
[3]
  outcome: inactive
[4]
  outcome: inactive
[5]
  outcome: inactive
[6]
  outcome: inactive
[7]
  outcome: inactive
[8]
  outcome: inactive
[9]
  outcome: inactive
[10]
  outcome: inactive
[11]
  outcome: inactive
[12]
  outcome: inactive
[13]
  outcome: inactive
[14]
  outcome: inactive
[15]
  outcome: inactive
[16]
  outcome: inactive

## CNC(=S)NC
[1]
  outcome: inactive
[2]
  outcome: inactive
[3]
  outcome: inactive
[4]
  outcome: inactive
[5]
  outcome: inactive
[6]
  outcome: inactive
[17]
  outcome: inactive
[13]
  outcome: inactive
[15]
  outcome: inactive
[16]
  outcome: inactive

## O=C(Cl)C(F)(F)C(F)(F)C(F)(F)C(F)(F)C(F)(F)C(F)(F)C(F)(F)C(F)(F)F
[1]
  outcome: inactive
[2]
  outcome: inactive
[3]
  outcome: inactive
[4]
  outcome: inactive
[5]
  AC50: 15.8 µM (active)
[6]
  AC50: 47.1 µM (active)
[18]
  AC50: 54.3 µM (active)
[7]
  AC50: 53.4 µM (active)
  outcome: inactive
[8]
  AC50: 30 µM (active) and 46 µM (active)
  outcome: inactive
[9]
  outcome: inactive
[10]
  AC50: 42.9 µM (active) and 30 µM (active)
  outcome: inactive
[11]
  AC50: 10.3 µM (active)
[17]
  outcome: inactive
[12]
  outcome: inactive
[13]
  outcome: inactive
[19]
  outcome: inactive
[14]
  AC50: 44.9 µM (active) and 53.1 µM (active) and 54.2 µM (active)
[15]
  AC50: 25.2 µM (active)
[16]
  AC50: 54.5 µM (active)
[20]
  outcome: inactive

## CS(C)(=O)=O
[1]
  outcome: inactive
[2]
  outcome: inactive
[3]
  outcome: inactive
[4]
  outcome: inactive
[5]
  AC50: 27.5 µM (active)
[18]
  outcome: inactive
[7]
  outcome: inactive
[8]
  outcome: inactive
[9]
  outcome: inactive
[10]
  outcome: inactive
[11]
  outcome: inactive
[12]
  outcome: inactive
[14]
  outcome: inactive
[16]
  outcome: inactive

## FC(F)(F)C(F)(F)C(F)(F)C(F)(F)C(F)(F)C(F)(F)C(F)(F)I
[1]
  outcome: inactive
[2]
  outcome: inactive
[3]
  outcome: inactive
[4]
  outcome: inactive
[5]
  outcome: inactive
[6]
  outcome: inactive
[7]
  outcome: inactive
[8]
  outcome: inactive
[9]
  outcome: inactive
[10]
  outcome: inactive
[11]
  outcome: inactive
[17]
  outcome: inactive
[12]
  outcome: inactive
[13]
  outcome: inactive
[14]
  outcome: inactive
[15]
  outcome: inactive

## C=CC(=O)OCC(F)(F)C(F)(F)C(F)(F)C(F)(F)C(F)(F)C(F)(F)C(F)(F)F
[1]
  outcome: inactive
[2]
  outcome: inactive
[3]
  outcome: inactive
[4]
  outcome: inactive
[5]
  AC50: 50 µM (active)
[6]
  outcome: inactive
[18]
  outcome: inactive
[7]
  outcome: inactive
[8]
  outcome: inactive
[9]
  outcome: inactive
[10]
  outcome: inactive
[11]
  outcome: inactive
[17]
  outcome: inactive
[12]
  outcome: inactive
[14]
  AC50: 30 µM (active)
[15]
  outcome: inactive
[16]
  outcome: inactive

## CC(C)(C)c1ccc(OC2CCCCC2O)cc1 (stereo not drawn)
[1]
  outcome: inactive
[2]
  outcome: inactive
[3]
  outcome: inactive
[4]
  outcome: inactive
[5]
  AC50: 20.5 µM (active)
[6]
  outcome: inactive
[18]
  outcome: inactive
[17]
  outcome: inactive
[13]
  outcome: inactive
[19]
  outcome: inactive
[15]
  AC50: 28.4 µM (active)
[16]
  AC50: 2.96 µM (active)
